PubChem BioAssay (NCATS)
Records with an inconclusive call do not appear. Active and inactive are the calls of the source. Unless noted, calls follow the shape of the dose curve; as a rule, active = well fitted curve in the direction sought with a large enough effect; inconclusive = small, poorly fitted or top-dose-only effect, or another doubt; inactive = no such curve, though single readings can be large; an effect the other way counts as inactive or inconclusive.

Experiments:
[1] = target: Rap guanine nucleotide exchange factor 3 (Homo sapiens) (UniProt O95398); test: Confirmatory qHTS for antagonist of cAMP-regulated guanine nucleotide exchange factor 3 (EPAC1) (AID 1645880); settings: EPAC1 Rap1B-BODIPY-GDP exchange, fluorescence; activity, negative = inhibition: at 115 µM (top of the series); also: nearly all actives have a fitted effect of over 55% in size; also: potency is read from the fitted curve at half-maximal effect;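 as to activity, negative = inhibition: plate controls were DMSO only for no effect and full effect of the ATA control for full effect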
Method in brief: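 Released BODIPY-GDP fluoresces less than Rap1-bound BODIPY-GDP; the signal is followed at 480/540 nm at 5-min intervals over 30 min, after 5 min at room temperature. Reactions contain 100 nM EPAC1, 250 nM RAP1B-BODIPY-GDP and 50 uM GDP; results are normalized to ATA and DMSO.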

[2] = target: Rap guanine nucleotide exchange factor 3 (Homo sapiens) (UniProt O95398); test: Confirmatory qHTS for agonist of cAMP-regulated guanine nucleotide exchange factor 3 (EPAC1) (AID 1645881); settings: EPAC1 Rap1B BODIPY-GDP exchange fluorescence; series mostly up to 154 µM;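 also: EPAC1 catalysed release of BODIPY-GDP from Rap1B seen as fluorescence loss; 100% = effect of cAMP agonist control; nearly all actives have a fitted effect of over 75% in size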
[3] = target: Rap guanine nucleotide exchange factor 4 (Homo sapiens) (UniProt Q8WZA2); test: Confirmatory qHTS for antagonist of cAMP-regulated guanine nucleotide exchange factor 4 (EPAC2) (AID 1645885); settings: EPAC2 Rap1B-BODIPY-GDP exchange fluorescence, biochemical; series mostly up to 12.7 µM; also: nearly all actives have a fitted effect of over 25% in size; also: potency is read from the fitted curve at half-maximal effect
[4] = target: Rap guanine nucleotide exchange factor 3 (Homo sapiens) (UniProt O95398); test: Counterscreen qHTS for antagonist of cAMP-regulated guanine nucleotide exchange factor 3 (EPAC1) (AID 1645888); settings: Rap1B-BODIPY-GDP nucleotide exchange, fluorescence; series mostly up to 154 µM; also: % of control where 0% means no effect
Method in brief: (§1)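 Rap1B-BODIPY-GDP 250 nM + GDP 50 uM; cpds 7-pt, final 9.74 nM–152 uM (activator mode) or from 7.32 nM upwards (inhibitor mode); RT; FI 480/540 nm at 5 and 30 min, then ± cAMP, reread.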

[5] = target: Lysosomal acid glucosylceramidase (Homo sapiens) (UniProt P04062); test: Glucocerebrosidase-p2 (AID 348; in the data active = potency below about 10 µM; also: potency is read from the fitted curve at half-maximal effect); settings: purified GBA, blue fluorogenic substrate, 40 min
Method in brief: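 Normal human glucocerebrosidase (0.2 nM) with blue fluorogenic substrate (80 uM final) in citrate/phosphate pH 5.9 with 10mM sodium taurocholate, 0.01% tween-20; 40 min RT, NaOH/glycine stop; fluorescence Ex 365/Em 440; AC50 from a titration from 0.6 nM upwards.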

[6] = AP1 Signaling Pathway (AID 357; active = well fitted curve in either direction with a large enough effect, not every such curve was filed as active;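 also: ME-180 reporter cells stimulated with EGF at its EC50 level; % is scaled to controls: 0 for no effect and ±100 for the full control effect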); settings: ME-180 AP-1-bla reporter, EGF-induced, beta-lactamase ratio, 5 h; at 7.69 µM (top of the series) unless noted
Method in brief: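 Cells are seeded overnight, exposed to compound titrations and an EC50 level of EGF for 5 hours at 37 °C, then loaded with CCF4 dye for 2.5 hours. Beta-lactamase activity under the AP-1 element is read as a blue/green ratio.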

[7] = NFAT Signaling Pathway (AID 444; active = well fitted curve in either direction with a large enough effect, not every such curve was filed as active;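 also: carbachol stimulus at about its EC50 of 1 µM final; % is scaled to controls: 0 for no effect and ±100 for the full control effect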); settings: Jurkat NFAT-bla M1, carbachol, beta-lactamase ratio, 5 h; at 7.69 µM (top of the series) unless noted
Method in brief: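 Read-out: CCF4 FRET ratio (460 nm/530 nm) after 1 h RT dye loading, used for %activity and AC50 from titration series. Cells: Jurkat NFAT-β-lactamase/M1 line, treated with compound plus 1 uM carbachol for 5 h, 37 °C.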

[8] = Stat Signaling Pathway (AID 446; active = well fitted curve in either direction with a large enough effect, not every such curve was filed as active;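 also: ME-180 cervical cancer cells given 40 pM IL-6 alongside compound; SIE-controlled beta-lactamase reporter measured as 460/530 nm FRET emission ratio; % is scaled to controls: 0 for no effect and ±100 for the full control effect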); settings: ME-180 (cervical carcinoma) SIE beta-lactamase reporter, IL-6 stimulated, 5 h; series mostly up to 7.69 µM
Method in brief: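 Emission at 460 and 530 nm (excitation 405 nm) reports SIE-controlled beta-lactamase in ME-180 cells. Cells received compound with 40 pM IL-6 for 5 hrs at 37 C; data scaled between 300 pM IL-6 and 125 nM JAK-inhibitor controls.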

[9] = target: Glucocorticoid receptor (Homo sapiens) (UniProt P04150); test: GR-EFC Redistribution (AID 451; calls by dose curve; also: potency is read from the fitted curve at half-maximal effect); settings: CHO-K1 GR-EFC translocation, beta-gal luminescence, 2 h
Method in brief: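 Translocation of GR-ED fusion to nuclear EA restores b-gal, read by luminescence after 1 h room-temperature detection. Engineered CHO-K1 biosensor cells, 1,000/well, exposed 2 h at 37 C to titrations up to 46 uM final.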

[10] = target: Mitogen-activated protein kinase 10 (Mus musculus) (UniProt Q61831); test: JNK3 AlphaScreen Assay (AID 530; active = well fitted curve in either direction with a large enough effect, not every such curve was filed as active;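 also: kinase came from lysate of stimulated human HepG2 cells; signal reports phosphorylation of biotinylated GST-cJun 1-79 at Ser73 with 10 µM ATP; % is scaled to controls: 0 for no effect and ±100 for the full control effect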); settings: JNK3 lysate, c-Jun phosphorylation; series mostly up to 57.1 µM
Method in brief: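 qHTS titrations with 15 min compound pre-incubation before adding ATP (10 uM final). Read-out: AlphaScreen of Ser73-phosphorylated biotin-GST-cJun using HepG2 lysate JNK3 activated by IL-1β and TNFα.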

[11] = target: 3',5'-cyclic-AMP phosphodiesterase 4B (Homo sapiens) (UniProt Q07343); test: qHTS Assay for Inhibitors of PDE-IV (AID 607; active = well fitted activation curve with a large enough effect in the main read-out, with a control signal flat, not every such curve was filed as active; also: % of control where 0% means no effect); settings: HEK293 ACTOne CNG channel cells, membrane potential fluorescence; series mostly up to 22.9 µM
Method in brief: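 The readout is membrane depolarisation from a cAMP-sensing CNG channel, detected with a potential dye at ex 535/em 590. Cells were HEK293-derived (endogenous PDE-IV) at 1000 cells/well, titrated up to 22.9 uM final.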

[12] = target: Rap guanine nucleotide exchange factor 4 (Homo sapiens) (UniProt Q8WZA2); test: Confirmatory qHTS for agonist of cAMP-regulated guanine nucleotide exchange factor 4 (EPAC2) (AID 1645884); settings: EPAC2 GEF activity, Rap1B-BODIPY-GDP fluorescence; series mostly up to 154 µM;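 also: nucleotide exchange releases bodipy-GDP from Rap1 and this lowers its fluorescence; % is scaled to controls: 0 for no effect and ±100 for the full control effect; nearly all actives have a fitted effect of over 65% in size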
[13] = target: Glucocorticoid receptor (Homo sapiens) (UniProt P04150); test: GR-GFP Redistribution (AID 450;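 active = compounds whose dose series gives a full or clear partial fitted curve of increased nuclear translocation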; also: potency is read from the fitted curve at half-maximal effect); settings: U2OS GR-GFP nuclear translocation, laser cytometry, 2 h
[14] = target: Rap guanine nucleotide exchange factor 3 (Homo sapiens) (UniProt O95398); test: Counterscreen qHTS for agonist of cAMP-regulated guanine nucleotide exchange factor 3 (EPAC1) (AID 1645889); settings: EPAC1 Rap1B-BODIPY-GDP exchange, fluorescence; series mostly up to 154 µM; also: % of control where 0% means no effect; nearly all actives have a fitted effect of over 40% in size
Method in brief: as §1

[15] = target: Cytochrome P450 3A4 (Homo sapiens) (UniProt P08684); test: qHTS Assay for Inhibitors and Substrates of Cytochrome P450 3A4 (AID 884); settings: recombinant CYP3A4, Luciferin-PPXE luminescence; series mostly up to 57.1 µM; also: potency is read from the fitted curve at half-maximal effect; nearly all actives have a fitted effect of over 50% in size
Method in brief: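 Luminescent readout of luciferin produced by CYP3A4 (20 nM) dealkylation of Luciferin-PPXE, 25 uM (its KM). NADPH-driven reaction ran 60 min at RT after 10 min compound preincubation; data scaled to 57 uM ketoconazole as 100% inhibition.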

[16] = target: Cytochrome P450 3A4 (Homo sapiens) (UniProt P08684); test: qHTS Assay for Activators of Cytochrome P450 3A4 (AID 885); settings: recombinant CYP3A4, Luciferin-PPXE luminescence, 60 min; series mostly up to 57.1 µM; also: nearly all actives have a fitted effect of over 65% in size
Method in brief: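 Activators are scored by enhanced luminescence from CYP3A4 conversion of luciferin-PPXE (25uM, equal to KM) to luciferin, after 60 min at RT with an NADPH-regenerating system.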

[17] = Confirmation and Secondary Assay for Modulators of Hemoglobin Beta Chain Splicing at IVS2 654 locus (AID 910); settings: HeLa EGFP-654 splicing reporter, GFP fluorescence, 48 h; series mostly up to 46.1 µM;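 also: HeLa cells stably carrying EGFP split by mutant beta-globin IVS2-654 intron; per-well total GFP intensity by laser scanning cytometry after 2-day treatment; % of control where 0% means no effect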
Method in brief: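 Readout: per-well total peak green fluorescence (488 nm ex, 500–520 nm em) from objects 5–250 µm, reflecting correct splicing of an EGFP-654 reporter. Compounds were applied for 2 days at 37 °C to overnight-plated HeLa EGFP-654 cells; controls were DMSO and 500 nM IVS2-654 PNA.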

[18] = Confirmation and Secondary Assay for Modulators of Hemoglobin Beta Chain Splicing at IVS2 705 locus (AID 930); settings: HeLa EGFP-705 splicing reporter, GFP fluorescence, 48 h; series mostly up to 46.1 µM;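 also: HeLa cells stably expressing the EGFP-705 splicing reporter; GFP fluorescence per well restored by corrected splicing of the IVS2-705 intron in EGFP; % of control where 0% means no effect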
Method in brief: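 Per-well GFP, captured at 1 x 8 µm resolution with 488 nm excitation, served as the read-out for HeLa EGFP-705 cells incubated 2 days with test compound versus DMSO.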

[19] = target: Ubiquitin carboxyl-terminal hydrolase 1 (Homo sapiens) (UniProt O94782); test: Inhibitors of USP1/UAF1: Pilot qHTS (AID 504865); settings: purified USP1/UAF1, Ub-rhodamine cleavage fluorescence; series mostly up to 54.9 µM; also: potency is read from the fitted curve at half-maximal effect; nearly all actives have a fitted effect of over 35% in size
Method in brief: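 Kinetic fluorescence assay: 1nM USP1/UAF1, 15 min compound preincubation, then 150nM Ub-Rho; 480/540 nm.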

Rap guanine nucleotide exchange factor 3 (Homo sapiens), sequence (O95398 whole entry, looked up): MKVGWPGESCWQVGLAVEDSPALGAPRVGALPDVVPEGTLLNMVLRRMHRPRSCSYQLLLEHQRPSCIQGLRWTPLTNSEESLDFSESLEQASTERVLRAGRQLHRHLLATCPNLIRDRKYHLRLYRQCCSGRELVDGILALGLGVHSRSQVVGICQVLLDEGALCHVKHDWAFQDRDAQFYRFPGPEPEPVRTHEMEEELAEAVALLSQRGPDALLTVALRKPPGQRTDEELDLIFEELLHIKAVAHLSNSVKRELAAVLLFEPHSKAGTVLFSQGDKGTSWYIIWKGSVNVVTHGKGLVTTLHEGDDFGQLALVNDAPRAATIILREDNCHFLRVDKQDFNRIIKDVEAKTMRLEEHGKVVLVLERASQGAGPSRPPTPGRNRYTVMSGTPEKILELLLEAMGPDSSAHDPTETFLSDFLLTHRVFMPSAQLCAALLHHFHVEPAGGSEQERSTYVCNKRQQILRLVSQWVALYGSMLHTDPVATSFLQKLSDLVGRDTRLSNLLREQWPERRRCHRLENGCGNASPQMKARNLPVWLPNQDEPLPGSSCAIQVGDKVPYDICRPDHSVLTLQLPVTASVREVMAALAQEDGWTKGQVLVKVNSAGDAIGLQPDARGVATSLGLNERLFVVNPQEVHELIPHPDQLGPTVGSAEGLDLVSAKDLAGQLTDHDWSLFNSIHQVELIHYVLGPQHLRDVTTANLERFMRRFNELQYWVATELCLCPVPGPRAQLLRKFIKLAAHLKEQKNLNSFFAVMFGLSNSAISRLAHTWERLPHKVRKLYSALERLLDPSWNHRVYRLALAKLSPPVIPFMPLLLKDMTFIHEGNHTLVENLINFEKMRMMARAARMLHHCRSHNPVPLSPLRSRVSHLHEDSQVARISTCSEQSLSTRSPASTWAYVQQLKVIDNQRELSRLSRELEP
Cytochrome P450 3A4 (Homo sapiens), sequence (P08684 whole entry, looked up): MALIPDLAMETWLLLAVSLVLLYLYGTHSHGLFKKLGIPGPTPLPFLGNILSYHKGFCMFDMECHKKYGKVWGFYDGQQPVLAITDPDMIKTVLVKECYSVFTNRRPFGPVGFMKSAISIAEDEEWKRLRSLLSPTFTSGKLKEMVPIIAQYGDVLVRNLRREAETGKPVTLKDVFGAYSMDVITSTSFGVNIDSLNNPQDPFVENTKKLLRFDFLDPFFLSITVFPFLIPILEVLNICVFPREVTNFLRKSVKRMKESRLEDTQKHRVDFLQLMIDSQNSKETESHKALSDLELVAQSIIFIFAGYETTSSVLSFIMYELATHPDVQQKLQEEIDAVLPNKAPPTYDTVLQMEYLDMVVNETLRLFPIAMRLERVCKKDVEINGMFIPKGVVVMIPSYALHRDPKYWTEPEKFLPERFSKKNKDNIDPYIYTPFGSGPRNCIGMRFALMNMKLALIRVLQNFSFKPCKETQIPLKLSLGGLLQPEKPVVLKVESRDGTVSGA
Rap guanine nucleotide exchange factor 4 (Homo sapiens), sequence (Q8WZA2 whole entry, looked up): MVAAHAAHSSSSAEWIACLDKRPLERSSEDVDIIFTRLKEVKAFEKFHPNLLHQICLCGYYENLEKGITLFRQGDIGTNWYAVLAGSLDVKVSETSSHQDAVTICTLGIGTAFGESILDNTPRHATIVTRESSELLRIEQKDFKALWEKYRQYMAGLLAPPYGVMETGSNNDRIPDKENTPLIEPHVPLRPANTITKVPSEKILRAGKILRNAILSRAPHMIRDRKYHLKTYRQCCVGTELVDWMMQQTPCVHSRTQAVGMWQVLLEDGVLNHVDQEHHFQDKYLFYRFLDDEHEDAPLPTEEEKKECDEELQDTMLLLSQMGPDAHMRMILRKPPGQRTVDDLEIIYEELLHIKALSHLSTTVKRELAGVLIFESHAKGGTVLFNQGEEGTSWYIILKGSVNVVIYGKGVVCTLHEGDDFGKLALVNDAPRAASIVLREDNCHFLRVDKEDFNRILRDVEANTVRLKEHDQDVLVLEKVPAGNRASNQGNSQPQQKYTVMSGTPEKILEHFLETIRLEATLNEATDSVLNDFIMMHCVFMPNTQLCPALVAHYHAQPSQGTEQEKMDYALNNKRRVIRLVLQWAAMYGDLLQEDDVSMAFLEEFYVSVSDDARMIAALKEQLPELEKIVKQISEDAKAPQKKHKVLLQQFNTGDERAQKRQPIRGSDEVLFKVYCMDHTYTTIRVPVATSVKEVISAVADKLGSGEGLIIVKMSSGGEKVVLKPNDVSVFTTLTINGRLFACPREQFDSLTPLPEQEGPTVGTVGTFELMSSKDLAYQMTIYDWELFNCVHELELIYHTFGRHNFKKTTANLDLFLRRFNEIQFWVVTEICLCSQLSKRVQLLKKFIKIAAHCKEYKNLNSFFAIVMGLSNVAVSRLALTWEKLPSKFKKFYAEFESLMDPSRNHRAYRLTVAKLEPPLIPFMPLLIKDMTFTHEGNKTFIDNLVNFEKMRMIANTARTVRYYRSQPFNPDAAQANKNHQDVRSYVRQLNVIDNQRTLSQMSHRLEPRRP
Glucocorticoid receptor (Homo sapiens), sequence (P04150 whole entry, looked up, the tested form may be a part): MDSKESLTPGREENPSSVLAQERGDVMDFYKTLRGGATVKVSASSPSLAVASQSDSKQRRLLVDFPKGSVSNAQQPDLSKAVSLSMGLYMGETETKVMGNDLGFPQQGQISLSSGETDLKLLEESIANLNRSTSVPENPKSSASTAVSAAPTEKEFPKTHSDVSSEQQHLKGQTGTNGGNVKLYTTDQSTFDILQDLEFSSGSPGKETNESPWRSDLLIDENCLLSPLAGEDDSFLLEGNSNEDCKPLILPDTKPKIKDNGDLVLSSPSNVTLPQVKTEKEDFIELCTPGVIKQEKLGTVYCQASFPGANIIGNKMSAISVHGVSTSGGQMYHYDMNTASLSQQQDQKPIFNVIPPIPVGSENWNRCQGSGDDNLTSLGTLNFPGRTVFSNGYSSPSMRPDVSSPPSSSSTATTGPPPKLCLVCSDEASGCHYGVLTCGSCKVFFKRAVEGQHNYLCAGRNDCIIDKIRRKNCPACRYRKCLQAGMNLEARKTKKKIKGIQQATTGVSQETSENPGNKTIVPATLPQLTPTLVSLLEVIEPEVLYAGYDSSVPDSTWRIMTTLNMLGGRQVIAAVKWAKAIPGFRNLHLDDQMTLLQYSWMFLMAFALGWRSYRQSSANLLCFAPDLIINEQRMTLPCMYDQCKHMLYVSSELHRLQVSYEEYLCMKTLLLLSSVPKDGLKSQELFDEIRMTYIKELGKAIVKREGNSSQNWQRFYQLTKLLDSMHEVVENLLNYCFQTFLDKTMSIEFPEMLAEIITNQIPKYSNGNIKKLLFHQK
Lysosomal acid glucosylceramidase (Homo sapiens), sequence (P04062 whole entry, looked up): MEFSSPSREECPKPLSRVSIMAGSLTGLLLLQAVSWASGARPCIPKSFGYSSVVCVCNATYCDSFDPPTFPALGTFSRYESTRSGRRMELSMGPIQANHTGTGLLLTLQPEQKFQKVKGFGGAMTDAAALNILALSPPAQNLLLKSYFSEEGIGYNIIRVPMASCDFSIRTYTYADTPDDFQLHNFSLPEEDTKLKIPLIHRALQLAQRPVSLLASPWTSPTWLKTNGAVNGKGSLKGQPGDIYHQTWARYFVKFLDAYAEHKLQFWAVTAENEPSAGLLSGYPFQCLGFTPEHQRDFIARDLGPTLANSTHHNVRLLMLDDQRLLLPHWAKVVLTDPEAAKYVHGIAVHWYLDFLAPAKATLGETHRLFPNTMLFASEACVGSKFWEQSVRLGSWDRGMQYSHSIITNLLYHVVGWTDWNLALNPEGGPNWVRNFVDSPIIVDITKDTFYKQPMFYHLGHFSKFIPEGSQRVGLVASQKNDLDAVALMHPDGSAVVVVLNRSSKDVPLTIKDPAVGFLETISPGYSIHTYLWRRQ
Ubiquitin carboxyl-terminal hydrolase 1 (Homo sapiens), sequence (O94782 whole entry, looked up): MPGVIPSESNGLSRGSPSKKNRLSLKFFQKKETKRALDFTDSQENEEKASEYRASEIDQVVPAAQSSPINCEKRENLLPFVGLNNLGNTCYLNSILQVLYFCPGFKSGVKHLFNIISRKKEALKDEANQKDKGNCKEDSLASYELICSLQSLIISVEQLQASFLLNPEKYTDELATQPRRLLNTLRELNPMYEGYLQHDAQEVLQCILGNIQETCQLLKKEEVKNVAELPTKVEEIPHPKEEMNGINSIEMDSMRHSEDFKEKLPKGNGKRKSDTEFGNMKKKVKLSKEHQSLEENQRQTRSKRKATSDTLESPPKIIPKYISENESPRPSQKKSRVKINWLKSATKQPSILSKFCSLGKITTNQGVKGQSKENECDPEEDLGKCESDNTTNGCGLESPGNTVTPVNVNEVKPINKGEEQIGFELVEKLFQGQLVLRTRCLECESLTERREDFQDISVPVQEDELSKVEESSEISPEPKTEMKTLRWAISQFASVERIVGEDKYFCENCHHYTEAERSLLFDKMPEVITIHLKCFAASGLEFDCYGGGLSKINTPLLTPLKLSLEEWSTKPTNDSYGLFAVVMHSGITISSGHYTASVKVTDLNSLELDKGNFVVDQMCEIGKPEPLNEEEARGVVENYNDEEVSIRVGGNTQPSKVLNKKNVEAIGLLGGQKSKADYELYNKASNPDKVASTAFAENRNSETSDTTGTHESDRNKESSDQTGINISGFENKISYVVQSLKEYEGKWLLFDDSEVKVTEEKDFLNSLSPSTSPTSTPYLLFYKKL

Cc1ccc(CNC(=O)CN(c2cc(C)cc(C)c2)S(=O)(=O)c2c(C)[nH]c(=O)[nH]c2=O)cc1
inactive: Potency [1] | Potency [2] | Potency [3] | Potency [4]

COc1ncc2nc(-c3ccccc3)c(=O)n(Cc3cccs3)c2n1
inactive: Potency [5] > 11.4 µM | activity change, negative = inhibition [6] 3.51% | activity change, negative = inhibition [7] -14.6% | outcome [8] | Potency [9] > 46 µM | Potency [10] | Potency [11] | Potency [1] | Potency [2] | Potency [12]

O=S(=O)(Nc1ccccc1N1CCCCC1)c1cccs1
active: Potency [3] 19 µM
inactive: Potency [1] | Potency [2] | Potency [4]

COCCCNC(=O)C(C#N)c1nc2ccccc2nc1N1CCN(Cc2ccccc2)CC1 (centres undefined)
inactive: outcome [8] | Potency [13] > 20.6 µM | Potency [2] | Potency [12] | Potency [14]
active: Potency [1] 75.7 µM

CC(=O)c1cccc(NC2c3ccccc3C(=O)N2Cc2ccc3c(c2)OCO3)c1 (centres undefined)
inactive: Potency [1] | Potency [2] | Potency [3] | Potency [4]

COc1cc(C)c2c(=O)cc(-c3ccccc3)oc2c1
active: Potency [15] 12.6 µM
inactive: outcome [16] | Potency [17] | Potency [18] | Potency [1] | Potency [2] | Potency [12]

CSc1ccc(S(=O)(=O)NCC(=O)OCC(=O)N(C)Cc2ccccc2)cc1[N+](=O)[O-]
inactive: Potency [1] | Potency [2] | Potency [3]

CCCCN(CCC#N)c1ccc(/C=C/c2ccnc3ccccc23)cc1
inactive: Potency [1] | Potency [2] | Potency [3]

CN(C)c1ccc(/C=C/c2sc3ccccc3[n+]2CCCCBr)cc1
inactive: Potency [1] | Potency [2] | Potency [3]

COC(=O)c1c(SC)nc2ccccc2c1OCc1ccccc1Cl
inactive: Potency [1] | Potency [2] | Potency [3] | Potency [4]

COc1ccc(Br)cc1CN(C)CC(=O)Nc1c(Cl)cccc1Cl
inactive: Potency [1] | Potency [2] | Potency [4]
active: Potency [3] 13.5 µM

CC(=O)Oc1c2c(c3c(c1CC=C(C)C)O[C@@]14C(=CC5CC1C(C)(C)OC4(C/C=C(\C)C(=O)O)C5=O)C3=O)OC(C)(CCC=C(C)C)C=C2 (some centres undefined)
active: Potency [19] 31.6 µM | Potency [1] 55.9 µM
inactive: outcome [16] | Potency [17] | Potency [18] | Potency [2] | Potency [12]

COc1ccc(C(=S)N2CCOCC2)cc1OC(=O)c1ccccc1Cl
inactive: Potency [1] | Potency [2] | Potency [3]

CC(=O)c1cccc(NC(=O)Cn2cc(C(=O)c3cccc(Cl)c3)c(=O)c3ccc(C)nc32)c1
inactive: Potency [1] | Potency [2] | outcome [3] inactive [at 12.7 µM] | Potency [4]

CC(NC(=O)c1ccc(Br)s1)c1ccncc1 (centres undefined)
inactive: Potency [1] | Potency [2] | Potency [3] | Potency [4]

COc1ccc(C(NC(=O)c2cc(OC)ccc2OC)c2ccccc2)cc1 (centres undefined)
inactive: Potency [1] | Potency [2] | Potency [3] | Potency [4]
